Menin MLL FP TR = qHTS Assay for Inhibitors Targeting the Menin-MLL Interaction in MLL Related Leukemias: Competition With Texas Red Labeled MLL-derived Mutant Peptide. 270,000 compounds, 0.23% hits. Potency, µM (series often up to 61.6 µM), hits mostly inhibitors. O00255. Menin + Texas Red MLL mutant peptide, fluorescence polarization; active means well fitted inhibition curve with a large enough effect in the polarisation, with a control signal flat, not every such curve was filed as active; inconclusive means small, poorly fitted or top-dose-only effect, or effect the other way, or a change in a side signal; inactive means no such curve, though single readings can be large or run the other way; the % refers to the polarisation
MLL CXXC-DNA inh = qHTS Fluorescence Polarization Assay for Inhibitors of MLL CXXC domain - DNA interaction | Histone-lysine N-methyltransferase 2A (Homo sapiens), Q03164 | AID 2662, 2010 | Potency, µM (series often up to 115 µM), hits mostly inhibitors | MLL-CXXC / FITC-HOXA9 DNA fluorescence polarization | 290,000 compounds, 0.037% hits; active means well fitted inhibition curve with a large enough effect in the polarisation, with a control signal flat, not every such curve was filed as active; inconclusive means small, poorly fitted or top-dose-only effect, or effect the other way, or a change in a side signal; inactive means no such curve, though single readings can be large or run the other way; the % refers to the polarisation
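Steps: dispense CXXC domain solution (7 uM) → pin compounds or unlabeled HOX-A9 DNA control → 5 min ambient → add FLSN-HOX-A9 solution (50 nM) → spin → 30 min ambient → fluorescence polarization. Tris pH 7.5/NaCl/DTT/BSA buffer.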
Menin-MLL FL inh = qHTS Assay for Inhibitors Targeting the Menin-MLL Interaction in MLL Related Leukemias: Competition With Fluorescein Labeled MLL-derived Peptide; AID 1766, 2009; Fluorescence polarization, fluorescein-MLL peptide displacement from menin; FP activity change, % at 61.4 µM; 290,000 tested, under 10 active; active means well fitted curve in the direction sought with a large enough effect in the polarisation, not every such curve was filed as active; inconclusive means small, poorly fitted or top-dose-only effect, or effect the other way, or a change in a side signal; inactive means no such curve, though single readings can be large or run the other way; the % refers to the polarisation
CBFb RUNX1 block = qHTS Assay for Compounds Blocking the Interaction Between CBF-beta and RUNX1 for the Treatment of Acute Myeloid Leukemia. AlphaScreen CBFb-His/RUNX1-biotin binding, biochemical. Potency, µM (doses to about 59.8 µM), actives largely listed as inhibitors. 230,000 tested, under 10 active. AID 1477, 2009; active means well fitted curve in the direction sought with a large enough effect; inconclusive means small, poorly fitted or top-dose-only effect, or effect the other way, or another doubt; inactive means no such curve, though single readings can be large or run the other way
Target sequence (Q01196 whole entry, looked up): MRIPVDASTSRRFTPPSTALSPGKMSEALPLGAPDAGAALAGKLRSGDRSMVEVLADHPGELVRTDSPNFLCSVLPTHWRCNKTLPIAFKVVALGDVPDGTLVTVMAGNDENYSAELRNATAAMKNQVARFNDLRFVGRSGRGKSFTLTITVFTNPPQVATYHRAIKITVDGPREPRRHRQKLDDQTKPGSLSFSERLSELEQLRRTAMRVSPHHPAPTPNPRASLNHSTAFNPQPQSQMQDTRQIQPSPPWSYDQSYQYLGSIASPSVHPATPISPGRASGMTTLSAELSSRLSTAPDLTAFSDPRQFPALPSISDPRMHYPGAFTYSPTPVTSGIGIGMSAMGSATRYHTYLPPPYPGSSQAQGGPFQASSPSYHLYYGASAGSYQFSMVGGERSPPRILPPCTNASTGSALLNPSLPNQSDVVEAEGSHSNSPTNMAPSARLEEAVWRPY
Target sequence (Q13951 whole entry, looked up): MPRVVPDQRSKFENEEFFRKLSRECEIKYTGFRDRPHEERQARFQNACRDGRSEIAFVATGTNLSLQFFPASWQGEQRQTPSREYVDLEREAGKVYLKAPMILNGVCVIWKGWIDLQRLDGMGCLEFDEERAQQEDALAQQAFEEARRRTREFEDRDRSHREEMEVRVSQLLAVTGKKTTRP
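Proteins preincubated together for 20 min at RT before compound addition; 15 min later, nickel and streptavidin beads were added and left 90 min prior to AlphaScreen measurement.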
MBNL1 CUG block = qHTS Assay for Inhibitors of MBNL1-poly(CUG) RNA binding; Muscleblind-like protein 1 (Homo sapiens), Q9NR56; TR-FRET MBNL1-His/biotin-(CUG)12 binding, 665/545 ratio; Potency, µM (doses to about 57.5 µM), usual class: inhibitors; 280,000 compounds, 0.036% hits; AID 2675, 2010; active means well fitted inhibition curve with a large enough effect in the signal ratio, with a control signal flat, not every such curve was filed as active; inconclusive means small, poorly fitted or top-dose-only effect, or effect the other way, or a change in a side signal; inactive means no such curve, though single readings can be large or run the other way; the % refers to the signal ratio
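His-tagged MBNL1 binding to biotinylated (CUG)12 RNA was measured by TR-FRET using terbium anti-His antibody (0.055 ng/ul final) and streptavidin-XL665 (5 nM final). Compounds were titrated 92 nM to 58 uM; 60 min at room temperature.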
Large screens that a line does not name were inactive. The entries come from a sample that favours hits as a whole.

COc1ccc(/C=N/Nc2cc(C)nc3ccc(Br)cc23)cc1	Menin MLL FP TR 16µM, MBNL1 CUG block inconclusive (no result: CBFb RUNX1 block)
FC(F)Sc1ccc(NC(=S)NC(c2ccccc2)c2ccccc2)cc1	Menin MLL FP TR 16µM
COc1ccc(C(=O)Nc2ccccc2C(=O)NC(Cc2ccc(O)cc2)C(=O)NNC(=O)c2ccccc2Cl)cc1 (centres undefined)	Menin MLL FP TR 28µM, MBNL1 CUG block inconclusive
O=C(N/N=C/c1ccc2c(c1)OCO2)C1COc2ccccc2O1 (centres undefined)	none
O=C(Nc1nc2ccccc2s1)c1cc(-c2ccco2)nc2ccccc12	none
CCOC(=O)c1c(C)oc2c1c(C=NCc1ccccn1)c(O)c1ccccc12	Menin MLL FP TR 3.5µM, Menin-MLL FL inh inconclusive, MBNL1 CUG block inconclusive
O=C(N/N=C\c1cn(-c2ccccc2)nc1-c1ccccc1)c1ccc(Br)o1	Menin MLL FP TR 32µM
CC(=O)N1CCN(c2ccc(NCc3cccs3)cc2)CC1	Menin MLL FP TR 28µM
Nc1nonc1-n1nnc(C(=O)N/N=C/c2ccc(OCc3ccccc3F)cc2)c1CN1CCCCC1	none (no result: CBFb RUNX1 block)
Cn1c2ccccc2c2cc(/C=N/NC(=O)c3cc(O)cc(O)c3)ccc21	Menin MLL FP TR inconclusive, MLL CXXC-DNA inh inconclusive (no result: CBFb RUNX1 block)
COCCCNC(=O)C(=O)Nc1cc2c3c(c1)CCN3C(=O)CC2	none (no result: CBFb RUNX1 block)
COC(=O)c1ccc(CNC(=O)c2ccc(COc3ccccc3)cc2)cc1	Menin MLL FP TR 28µM (no result: MBNL1 CUG block)
COC(=O)c1ccnc(SCC(=O)c2ccccc2)c1	none (no result: Menin-MLL FL inh)
COc1ccc(C(=O)Nc2ccc(NC(=O)c3cccs3)cc2)cc1Cl	Menin MLL FP TR 7.1µM
CC1NC(=O)NC1CCCCCC(=O)Nc1ccc(F)c(Cl)c1 (centres undefined)	none (no result: CBFb RUNX1 block, MBNL1 CUG block)
O=C(CSc1ccccc1C(=O)O)NCc1ccccc1	none
CCOC(=O)NNc1ccc2nonc2c1[N+](=O)[O-]	MLL CXXC-DNA inh 40µM, CBFb RUNX1 block inconclusive (no result: Menin MLL FP TR, MBNL1 CUG block)
CCC(=Nc1ccc(N)cc1)C1=C(O)C(C(=O)OC)C(C)(C)CC1=O (centres undefined)	Menin MLL FP TR 32µM, Menin-MLL FL inh inconclusive, MBNL1 CUG block inconclusive
O=C(O)COc1ccccc1/C=N/NC(=O)c1cccc(S(=O)(=O)Nc2cccc(Cl)c2)c1	Menin MLL FP TR inconclusive, MLL CXXC-DNA inh inconclusive
Cc1ccc(N=c2c([N+](=O)[O-])nn(-c3ccccc3)n2O)c(C)c1	Menin MLL FP TR inconclusive, CBFb RUNX1 block inconclusive, MBNL1 CUG block inconclusive
O=C(Nc1ccc(NC(=O)c2ccc(S(=O)(=O)c3ccccc3)cc2)cc1)c1ccccc1	Menin MLL FP TR 10µM
N#CC1=C(N)OC2=C(CN(Cc3ccccc3)C/C2=C\c2cccnc2)C1c1cccnc1 (centres undefined)	Menin MLL FP TR inconclusive, Menin-MLL FL inh inconclusive, MBNL1 CUG block inconclusive
COc1ccc(OCC(O)CN2CCN(c3ccc(OC)cc3)CC2)cc1 (centres undefined)	Menin MLL FP TR 35µM (no result: CBFb RUNX1 block)
Cc1ccc(NC(=O)CCCCCC2NC(=O)NC2C)cc1 (centres undefined)	MBNL1 CUG block 0.045µM (no result: CBFb RUNX1 block)
NC(=O)c1ccc(NC(=O)COC(=O)c2c3c(nc4ccccc24)/C(=C\c2cccs2)CCC3)cc1	Menin MLL FP TR inconclusive
O=C1Nc2ccc(Cl)cc2C12OCCCO2	none (no result: CBFb RUNX1 block)
Oc1cccc(Nc2c3ccccc3nc3ccccc23)c1	Menin MLL FP TR 32µM, MBNL1 CUG block inconclusive (no result: CBFb RUNX1 block)
Cc1ccc(S(=O)(=O)Nc2ccc(C(OC(=O)c3ccccc3[N+](=O)[O-])(C(F)(F)F)C(F)(F)F)cc2)cc1	Menin MLL FP TR inconclusive
CN(C)CCN(Cc1ccc(Cl)cc1)c1ccccn1	none
COc1ccc(N2CCN(CC(O)COc3ccc(F)cc3)CC2)cc1 (centres undefined)	Menin MLL FP TR 20µM (no result: CBFb RUNX1 block)
CCCNC(=O)N1CCCC(C(N)=O)C1 (centres undefined)	none
COc1ccc(N2CCN(CC(O)COC(c3ccc(F)cc3)c3ccc(F)cc3)CC2)cc1 (centres undefined)	Menin MLL FP TR 18µM (no result: CBFb RUNX1 block)
O=C(NCCO)Nc1ccc2nc(-c3ccco3)c(-c3ccco3)nc2c1	Menin MLL FP TR inconclusive, MLL CXXC-DNA inh 35µM, Menin-MLL FL inh inconclusive, MBNL1 CUG block inconclusive
Cc1cc(N2CCN(C)CC2)nc2ccc(NC(=S)NCc3cccs3)cc12	none
COc1ccc(N(CC(O)Cn2c3ccccc3c3ccccc32)S(=O)(=O)c2ccccc2)cc1 (centres undefined)	Menin MLL FP TR 25µM
CC(=O)Nc1ccc(-c2cc(-c3ccc(NC(C)=O)cc3)nc(-c3ccccc3)n2)cc1	Menin MLL FP TR 6.3µM
CC(=O)Nc1ccc(-c2cc(-c3ccccc3)nc(-c3ccccc3)n2)cc1	Menin MLL FP TR inconclusive (no result: MBNL1 CUG block)
COc1cc(/C=C(/NC(=O)c2ccccc2Cl)C(=O)O)cc(OC)c1OC	none
COc1ccc(-n2nc3cc(C)c(NC(=S)NC(=O)c4ccccc4C)cc3n2)cc1	Menin MLL FP TR 22µM
COc1ccc(N2CCN(C(=O)c3cc4cc(Cl)ccc4[nH]3)CC2)cc1	Menin MLL FP TR 32µM (no result: CBFb RUNX1 block)
CCc1cccc(C)c1NC(=O)COC(=O)c1c2c(nc3ccccc13)/C(=C\c1cccs1)CCC2	Menin MLL FP TR 14µM, CBFb RUNX1 block inconclusive (no result: MBNL1 CUG block)
CCN(CC)S(=O)(=O)c1cccc(S(=O)(=O)N2CCCCC2)c1	none
COc1cccc(-c2cc(C(=O)Nc3nc4ccccc4s3)c3ccccc3n2)c1	Menin MLL FP TR 28µM
Cc1ccc(-c2nc3ccccc3s2)cc1NC(=S)NC(=O)c1cccc2ccccc12	Menin MLL FP TR 11µM (no result: Menin-MLL FL inh)
Cc1cc(NC(=O)CCCN2C(=O)/C(=C/c3cccs3)SC2=S)no1	Menin MLL FP TR 18µM (no result: MBNL1 CUG block)
COCCn1c(=O)cnc2cnc(N3CCN(C)CC3)nc21	Menin MLL FP TR 35µM (no result: MLL CXXC-DNA inh, CBFb RUNX1 block, MBNL1 CUG block)
CC1=CC(C)C(COC(=O)CN2CCCCC2)C(C)C1 (centres undefined)	none (no result: Menin MLL FP TR, MBNL1 CUG block)
O=C(c1ccccc1F)N(Cc1cccnc1)Cc1cc2cc3c(cc2[nH]c1=O)OCCO3	none
N#CCCn1c(=O)c(CCc2ccccc2)nc2cnc(N3CCOCC3)nc21	Menin MLL FP TR 40µM, Menin-MLL FL inh inconclusive (no result: MLL CXXC-DNA inh, CBFb RUNX1 block, MBNL1 CUG block)
COc1cc(C(=O)N(Cc2cccnc2)Cc2cc3cc4c(cc3[nH]c2=O)OCCO4)cc(OC)c1OC	Menin MLL FP TR 18µM
COc1ccc(C(=O)Nc2ccc(NC(=O)c3cccs3)c(OC)c2)cc1Cl	Menin MLL FP TR inconclusive

Screening data: PubChem BioAssay, National Center for Advancing Translational Sciences (NCATS)
